PAFAH1B2 FP inh: blocks human PAF acetylhydrolase 1b catalytic subunit 2 | P68402 | recombinant PAFAH1B2, FP-rhodamine activity probe, fluorescence polarization | inhibition, % at 3.39 µM | actives 1.2% (n = 340,000) | AID 492953;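 active = inhibition above the mean of all tested compounds plus 3 SD, cut at about 24% in these data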;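 note: 0% = enzyme with DMSO and 100% = wells lacking PAFAH1B2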
Target sequence (P68402 whole entry, looked up): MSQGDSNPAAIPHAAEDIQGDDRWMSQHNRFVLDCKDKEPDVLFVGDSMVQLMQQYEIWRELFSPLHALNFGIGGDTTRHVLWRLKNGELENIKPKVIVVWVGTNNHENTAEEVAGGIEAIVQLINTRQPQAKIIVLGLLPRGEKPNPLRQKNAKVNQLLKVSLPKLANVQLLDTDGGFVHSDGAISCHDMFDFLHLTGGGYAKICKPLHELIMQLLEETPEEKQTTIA
pPAFAH FP inh: pPAFAH (human) enzyme inhibition; recombinant pPAFAH, FP-rhodamine probe fluorescence polarization; Q13093; inhibition, % at 3.39 µM; actives 1.5% (n = 330,000);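 active = inhibition above the mean inhibition across the screen plus 3 SD, cut at about 25% in these data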;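 note: inhibitors block binding of the rhodamine activity-based probe so polarization drops; 0% = enzyme with DMSO and 100% = wells lacking pPAFAH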
ATG4B inh: blocks human ATG4B protease cleavage of LC3 substrate; actives 0.51% (n = 340,000); ATG4B cleavage of LC3-PLA2, NBD-HPC fluorescence, 1 h; AID 504462; inhibition, % at 8.33 µM; Q9Y4P1; in the data active = inhibition above about 40%
Target sequence (Q9Y4P1 whole entry, looked up): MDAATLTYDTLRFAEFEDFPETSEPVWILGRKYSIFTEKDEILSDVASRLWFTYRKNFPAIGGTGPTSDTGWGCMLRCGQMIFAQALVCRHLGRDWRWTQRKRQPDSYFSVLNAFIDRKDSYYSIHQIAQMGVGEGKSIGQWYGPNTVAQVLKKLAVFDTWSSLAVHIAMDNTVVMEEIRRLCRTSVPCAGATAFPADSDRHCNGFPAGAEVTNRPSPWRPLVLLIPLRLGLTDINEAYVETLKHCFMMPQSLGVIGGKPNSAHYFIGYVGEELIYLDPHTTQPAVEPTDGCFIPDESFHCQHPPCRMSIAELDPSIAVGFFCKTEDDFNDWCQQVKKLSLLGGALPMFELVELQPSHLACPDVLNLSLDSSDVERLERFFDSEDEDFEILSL
PAFAH1B3 inh: inhibitors of human PAFAH1B3; actives 0.28% (n = 340,000); inhibition, % at 3.39 µM; recombinant PAFAH1B3, FP-rhodamine probe, fluorescence polarization; Q15102;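 active = inhibition above the screen-wide average of all tested compounds plus 3 SD, cut at about 25% in these data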;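 note: 0% = enzyme with DMSO only and 100% = wells lacking PAFAH1B3 protein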
PAFAH2 FP inh: PAFAH2 (human) inhibition; recombinant PAFAH2, FP-rhodamine activity probe, fluorescence polarization; actives 0.99% (n = 340,000); inhibition, % at 3.39 µM; AID 492956;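 active = inhibition above the mean over all tested compounds plus 3 SD, cut at about 30% in these data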;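 note: inhibitors block probe labeling of enzyme so polarization drops; 0% = enzyme with DMSO and 100% = wells lacking PAFAH2 protein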
DAGLB inh: diacylglycerol lipase beta (human) inhibition. Q8NCG7. HEK293T DAGLB membrane lysate, EnzChek fluorogenic substrate. inhibition, % at 5.17 µM. actives 0.059% (n = 340,000). AID 504411; in the data active = inhibition above about 34%;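 note: 0% = enzyme with vehicle and 100% = wells lacking enzyme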
PAFAH2 confirm: confirmation of human PAFAH2 inhibitors; actives 65% (n = 2,300); AID 493030; inhibition, % at 3.39 µM; recombinant PAFAH2, FP-rhodamine activity probe, fluorescence polarization; shares compounds with PAFAH2 FP inh;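 active = mean inhibition over three repeats above a set limit taken from the earlier primary screen, cut at about 30% in these data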;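 note: inhibitor blocks binding of rhodamine activity probe so polarization falls; 0% = enzyme with DMSO and 100% = wells lacking PAFAH2 protein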
Active calls of the source: *; . = not tested or not shown. In the library only some 3% were active in any assay of this set; here they are far more common.

SMILES | PAFAH1B2 FP inh | pPAFAH FP inh | ATG4B inh | PAFAH1B3 inh | PAFAH2 FP inh | DAGLB inh | PAFAH2 confirm
COc1cccc(C(=O)OCn2nnc3ccccc3c2=O)c1 | 7 | 1 | 6 | 9 | 37* | 0 | 21
CC1CCCC(C(=O)O)N1C(=O)CCSC(=O)c1ccccc1 (stereo not drawn) | 2 | 1 | 14 | 11 | 44* | -1 | 46*
Nc1ccn([C@@H]2O[C@H](CNCc3ccc(OCC(=O)Nc4nccs4)cc3)[C@@H](O)[C@H]2O)c(=O)n1 | . | . | . | . | . | -2 | .
O=C(COC(=O)c1cc(-c2cccs2)nn1-c1ccccc1)Nc1cccc([N+](=O)[O-])c1 | -4 | 3 | 25 | -6 | 32* | -2 | 39*
COc1ccc(C2CC(c3ccccc3)=NN2C(=O)COC(=O)c2cc(S(=O)(=O)N3CCOCC3)ccc2F)cc1 (stereo not drawn) | 6 | 2 | 30 | -5 | 48* | -4 | 51*
Cc1cc(S(=O)(=O)Nc2nc(CN3CCOCC3)nc3sc4c(c23)CCC4)ccc1F | 1 | 11 | -2 | 6 | 2 | 3 | .
COc1cccc(NC(=O)COC(=O)C2C3CC4OC(=O)C2C4C3)c1 (stereo not drawn) | 1 | 5 | -1 | 11 | 79* | -1 | 68*
CC(C)C(=O)N(c1cc2sc(=O)oc2c2ccccc12)S(=O)(=O)c1cccs1 | 3 | 13 | -14 | 10 | 32* | 13 | 26
CN(C(=O)COC(=O)c1cnc(Cl)c(Cl)c1)C1CCCCC1 | 5 | 0 | -3 | 6 | -4 | 2 | .
Cc1cccc(C)c1NC(=O)COC(=O)c1ccc(N2CCCC2)c([N+](=O)[O-])c1 | -1 | 13 | 5 | -3 | 63* | 17 | 59*
CN(Cc1cccs1)C(=O)C1CC(=O)N(Cc2ccccc2)C1 (stereo not drawn) | 6 | -1 | 6 | 3 | 2 | 2 | .
Cc1c(Cl)cccc1N=C1SCCN1C(=O)CN1C(=O)NC2(CCCC2)C1=O | 7 | 13 | -6 | 5 | 30* | 1 | 18
O=C(N/N=C/c1cc(Br)c(O)c(Br)c1)C1CC1 | 9 | 14 | 3 | 0 | -8 | 2 | .
CCOc1cc(/C=N/NC(=O)c2cc(C)n(-c3ccc(F)cc3)c2C)ccc1O | 7 | 14 | -14 | 11 | -2 | 1 | .
COc1cccc(NC(=O)CN(C)C(=O)c2cccc(NS(=O)(=O)c3ccccc3)c2)c1 | 7 | 20 | -3 | 10 | 2 | -1 | .
COc1ccccc1NC(=O)CC1Nc2ccccc2NC1=O (stereo not drawn) | 5 | 9 | -17 | 9 | 86* | 1 | -1
Nc1c(Cl)cc(Cl)cc1C(=O)OCC(=O)N1CCCC1=O | 14 | 3 | 1 | 0 | 40* | 1 | 36*
Cc1ccc(C2CC(=O)N3CN(c4ccc(Br)cc4)CSC3=C2C#N)o1 (stereo not drawn) | 4 | 56* | 15 | 6 | 32* | 8 | 9
COc1cc(N)c(Cl)cc1C(=O)OCC(=O)NC1CCCC1 | 7 | 5 | -6 | 8 | 48* | 1 | 34*
O=C(COC(=O)/C=C/c1ccc(S(=O)(=O)N2CCOCC2)cc1)NCc1ccccc1 | 0 | 3 | -4 | 2 | 49* | 1 | 30*
CC1(C)CC(=O)c2cc3c(nc2C1)CC(C)(C)CC3=O | 9 | 3 | -9 | 1 | 50* | 1 | 34*
Cc1ccc(C(=O)OCC(=O)NCc2ccc(Cl)cc2Cl)o1 | 8 | 4 | 5 | 1 | 56* | -1 | 42*
COc1cc(/C=C/C(=O)OCC(=O)NCCC2=CCCCC2)ccc1O | 3 | 14 | -15 | -5 | 57* | 3 | 63*
COC(=O)c1ccc(CSc2nc3ccc(Cl)cc3[nH]2)o1 | 13 | 14 | 4 | 3 | 9 | -6 | .
O=[N+]([O-])c1cc(-c2cccnc2)n[nH]1 | 6 | . | -1 | 5 | 1 | 1 | .
SMILES | PAFAH1B2 FP inh | pPAFAH FP inh | ATG4B inh | PAFAH1B3 inh | PAFAH2 FP inh | DAGLB inh | PAFAH2 confirm
CC(=O)Nc1ccc(NC(=O)COC(=O)CCCc2c[nH]c3ccccc23)cc1 | 1 | 11 | 4 | 8 | -1 | -1 | .
CC(=O)C[C@@H](O)CC(=O)[C@@H]1OC(=O)CCCCCCCc2ccccc21 | -1 | 0 | 4 | 8 | 9 | -7 | .
COc1ccc2c(c1)CC/C(=C/c1ccco1)C2=O | 0 | 16 | -3 | 6 | 7 | -11 | .
CCCN1CCC(=NNc2ccc(C(=O)O)cc2)CC1 | 3 | 3 | -9 | 12 | 35* | 3 | 3
COc1ccc(/C=C/C(=O)OCC(=O)N2CCCCCC2)cc1OC | 6 | 4 | -1 | 3 | 33* | 0 | 15
O=C1N(Cc2ccccc2)c2ccc(Cl)cc2C12OCCO2 | 0 | 5 | -9 | 2 | -2 | -5 | .
CC(C)(C)c1ccc(OC(=O)N2CCOCC2)cc1 | -5 | 21 | -4 | 2 | 30* | -3 | 38*
COc1ccccc1CN(C)C[C@H]1OCc2cnnn2CCCC(=O)N([C@H](C)CO)C[C@@H]1C | . | . | . | . | . | 0 | .
CCOC(=O)CC(=O)c1sc2c(c1N)c(=O)[nH]c(=O)n2-c1ccc(OC)cc1 | 5 | 3 | -1 | 7 | -6 | -7 | .
COc1ccc(C2=NOC(C(=O)Nc3ccc4c(c3)OCCO4)C2)c(OC)c1 (stereo not drawn) | 6 | 0 | -2 | 8 | -7 | 1 | .
Cc1c(C(=O)NC2CC(=O)N(c3ccc4c(c3)OCCO4)C2)cccc1[N+](=O)[O-] (stereo not drawn) | 3 | 1 | -8 | -15 | 0 | 2 | .
O=C(Nc1ccccc1)C1=C[C@@H](c2ccc(C(F)(F)F)cc2)C[C@@H](OCCCCO)O1 | 0 | 6 | 7 | -2 | -5 | -1 | .
COc1ccc2cc(C(=O)NCc3ccccc3)c(=Nc3ccc(C(=O)O)cc3)oc2c1 | 3 | 1 | -2 | 7 | 25 | 2 | .
CC(C)(C)NC(=O)COC(=O)/C=C/c1ccc(F)cc1 | 0 | 5 | 0 | 9 | 65* | -2 | 47*
CC1(C)CC(=O)C=C(N=CC2=C(O)CC(C)(C)CC2=O)C1 | 2 | 2 | 3 | -4 | 33* | 0 | 7
COCC(C)N1CC(O)=C(c2nc(-c3ccc(Cl)cc3)cs2)C1=N (stereo not drawn) | 2 | 16 | -17 | -6 | 19 | 2 | .
CN(C/C(O)=C(\C#N)c1ccccc1)C1CCCCC1 | 1 | 1 | -4 | -4 | 8 | -2 | .
C=CCNC(=O)COC(=O)c1ccc(C)c(NC(=O)c2ccco2)c1 | 5 | 1 | -5 | 0 | 36* | 2 | 30*
O=C(CNC(=O)N1CC(=O)Nc2ccccc21)Nc1cc(Cl)ccc1Cl | 0 | 1 | 11 | 7 | -5 | 4 | .
CC(C)Cc1cc(C(=O)N2CCCC(CO)(Cc3ccc(F)cc3F)C2)n[nH]1 (stereo not drawn) | 3 | 1 | 3 | 1 | -7 | 1 | .
Cc1ccccc1-c1nc2ccccc2c(=O)o1 | . | . | . | . | . | -9 | .
CCOc1ccc(S(=O)(=O)/N=C(/Nc2ccc(OC)cc2)c2ccccc2)cc1 | 0 | 7 | -4 | 8 | 52* | 0 | 41*
O=C1/C(=C/c2ccco2)SC(=S)N1c1cccnc1 | 7 | . | 8 | 14 | 32* | 2 | 18
